According to PMC7862700, “An all-to-all approach to the identification of sequence-specific readers for epigenetic DNA modifications on cytosine”:

Experiments:
Assay in all cases: DAPPL (digital affinity profiling via proximity ligation, sequencing); 10 mM Tris-HCl pH 7.5, 50 mM NaCl, 1 mM DTT, 4% glycerol, room temperature, 30 min; GST-TFs on glutathione beads, 16-mer random dsDNA library, 0.1% formaldehyde crosslink after washing; high values mean tight binding
Conditions in all cases: protein: recombinant; tags: N-terminal GST; dsDNA, one strand shown
[1] = molecular target: T1, GABPA (Homo sapiens, UniProt Q06546 1-454)
T1 sequence: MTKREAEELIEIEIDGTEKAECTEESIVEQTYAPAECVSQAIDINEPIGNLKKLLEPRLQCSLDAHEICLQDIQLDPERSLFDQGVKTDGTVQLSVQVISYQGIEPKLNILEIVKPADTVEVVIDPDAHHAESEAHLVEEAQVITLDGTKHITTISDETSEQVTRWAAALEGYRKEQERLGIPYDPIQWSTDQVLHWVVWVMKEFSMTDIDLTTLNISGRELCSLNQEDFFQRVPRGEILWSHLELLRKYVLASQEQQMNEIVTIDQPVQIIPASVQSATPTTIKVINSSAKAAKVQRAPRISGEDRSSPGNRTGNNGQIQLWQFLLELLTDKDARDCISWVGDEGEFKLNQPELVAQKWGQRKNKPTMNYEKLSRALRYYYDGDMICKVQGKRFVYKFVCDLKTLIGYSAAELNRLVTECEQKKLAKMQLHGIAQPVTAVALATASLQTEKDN
Procedure, shortened: (§1)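 Pools were built from human transcription factors expressed in yeast as GST fusions, captured on glutathione beads and DNA-barcoded, along with a tag-only sample. Incubation with 200 nmole of a 16-mer random double-stranded DNA library lasted 30 min at room temperature in Tris/NaCl/DTT/glycerol buffer, and was followed by washing, 0.1% formaldehyde crosslinking, proximity ligation, PCR amplification and Illumina NextSeq500 sequencing. Binding signal is the quotient of each hexamer's read frequency for a factor and its frequency for the tag-only sample.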

[2] = molecular target: ELF1 (Homo sapiens, UniProt P32519 1-619)
Procedure, shortened: as §1

[3] = molecular target: T2, EHF (Homo sapiens, UniProt Q9NZC4 1-300)
T2 sequence: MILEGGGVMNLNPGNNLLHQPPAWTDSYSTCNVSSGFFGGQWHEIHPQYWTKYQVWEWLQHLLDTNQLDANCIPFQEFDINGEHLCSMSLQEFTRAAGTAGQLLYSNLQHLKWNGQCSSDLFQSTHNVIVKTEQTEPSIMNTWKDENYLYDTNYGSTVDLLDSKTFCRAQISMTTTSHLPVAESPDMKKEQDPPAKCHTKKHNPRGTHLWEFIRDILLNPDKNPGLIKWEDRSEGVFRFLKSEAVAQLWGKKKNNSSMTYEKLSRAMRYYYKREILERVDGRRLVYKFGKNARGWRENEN
Procedure, shortened: as §1

[4] = molecular target: SPI1 (Homo sapiens, UniProt P17947 1-270)
Procedure, shortened: as §1

[5] = molecular target: SPIB (Homo sapiens, UniProt Q01892 1-262)
Procedure, shortened: as §1

[6] = molecular target: ETV5 (Homo sapiens, UniProt P41161 1-510)
Procedure, shortened: as §1

[7] = molecular target: ELF4 (Homo sapiens, UniProt Q99607 1-663)
Procedure, shortened: as §1

[8] = molecular target: T3, ELK4 (Homo sapiens, UniProt P28324-2 1-405)
T3 sequence: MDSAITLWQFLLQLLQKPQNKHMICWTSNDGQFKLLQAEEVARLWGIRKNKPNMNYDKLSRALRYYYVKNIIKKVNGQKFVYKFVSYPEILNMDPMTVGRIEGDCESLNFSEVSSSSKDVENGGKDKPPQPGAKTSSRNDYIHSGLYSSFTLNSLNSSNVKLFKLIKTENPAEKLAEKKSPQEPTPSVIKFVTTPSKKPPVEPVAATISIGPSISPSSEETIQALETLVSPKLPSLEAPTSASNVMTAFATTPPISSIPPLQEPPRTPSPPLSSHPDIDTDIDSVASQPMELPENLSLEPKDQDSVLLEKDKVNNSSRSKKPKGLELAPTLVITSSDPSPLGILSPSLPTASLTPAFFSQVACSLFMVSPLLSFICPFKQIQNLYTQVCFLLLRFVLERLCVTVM
Procedure, shortened: as §1

[9] = molecular target: T4, ELF3 (Homo sapiens, UniProt P78545 1-371)
T4 sequence: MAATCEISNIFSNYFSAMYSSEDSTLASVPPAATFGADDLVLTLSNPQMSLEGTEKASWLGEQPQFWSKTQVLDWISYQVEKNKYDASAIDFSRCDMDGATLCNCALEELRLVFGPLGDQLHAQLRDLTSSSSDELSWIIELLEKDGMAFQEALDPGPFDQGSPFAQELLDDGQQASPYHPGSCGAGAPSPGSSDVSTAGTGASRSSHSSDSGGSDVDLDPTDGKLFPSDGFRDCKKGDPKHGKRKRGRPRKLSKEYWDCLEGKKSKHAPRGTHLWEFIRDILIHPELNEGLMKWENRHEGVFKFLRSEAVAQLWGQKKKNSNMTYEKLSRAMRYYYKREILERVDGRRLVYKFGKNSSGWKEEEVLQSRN
Procedure, shortened: as §1

[10] = molecular target: ETV1 (Homo sapiens, UniProt P50549 1-477)
Procedure, shortened: as §1

[11] = molecular target: T5, SPDEF (Homo sapiens, UniProt O95238 1-335)
T5 sequence: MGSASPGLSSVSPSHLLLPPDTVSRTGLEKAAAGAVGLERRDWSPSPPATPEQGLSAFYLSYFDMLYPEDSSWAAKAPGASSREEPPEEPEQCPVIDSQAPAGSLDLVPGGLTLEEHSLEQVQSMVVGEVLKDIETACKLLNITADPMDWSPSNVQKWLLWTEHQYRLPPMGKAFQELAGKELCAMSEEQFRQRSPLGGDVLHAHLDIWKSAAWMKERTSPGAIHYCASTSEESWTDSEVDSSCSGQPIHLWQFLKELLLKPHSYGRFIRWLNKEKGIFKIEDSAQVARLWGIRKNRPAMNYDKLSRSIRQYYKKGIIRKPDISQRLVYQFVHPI
Procedure, shortened: as §1

[12] = molecular target: T6, ETV3 (Homo sapiens, UniProt P41162-2 1-143)
T6 sequence: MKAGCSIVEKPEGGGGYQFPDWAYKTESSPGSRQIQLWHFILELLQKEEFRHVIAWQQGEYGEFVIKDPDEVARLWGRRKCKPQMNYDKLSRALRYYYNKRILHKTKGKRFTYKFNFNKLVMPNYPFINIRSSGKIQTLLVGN
Procedure, shortened: as §1

[13] = molecular target: ETV6 (Homo sapiens, UniProt P41212 1-452)
Procedure, shortened: as §1

[14] = molecular target: T7, ELK1 (Homo sapiens, UniProt P19419 1-428)
T7 sequence: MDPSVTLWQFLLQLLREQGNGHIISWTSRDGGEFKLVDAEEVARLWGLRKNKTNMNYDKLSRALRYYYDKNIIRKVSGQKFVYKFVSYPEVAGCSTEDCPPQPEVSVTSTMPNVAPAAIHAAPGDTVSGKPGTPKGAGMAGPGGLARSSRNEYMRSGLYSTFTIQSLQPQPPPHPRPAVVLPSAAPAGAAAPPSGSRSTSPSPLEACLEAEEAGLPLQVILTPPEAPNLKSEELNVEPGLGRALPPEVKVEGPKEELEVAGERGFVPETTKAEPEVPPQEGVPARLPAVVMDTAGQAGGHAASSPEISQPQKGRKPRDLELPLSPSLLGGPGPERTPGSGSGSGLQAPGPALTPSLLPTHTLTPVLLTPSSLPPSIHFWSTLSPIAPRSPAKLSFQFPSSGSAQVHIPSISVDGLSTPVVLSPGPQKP
Procedure, shortened: as §1

[15] = molecular target: T8, ERG (Homo sapiens, UniProt P11308 1-479)
T8 sequence: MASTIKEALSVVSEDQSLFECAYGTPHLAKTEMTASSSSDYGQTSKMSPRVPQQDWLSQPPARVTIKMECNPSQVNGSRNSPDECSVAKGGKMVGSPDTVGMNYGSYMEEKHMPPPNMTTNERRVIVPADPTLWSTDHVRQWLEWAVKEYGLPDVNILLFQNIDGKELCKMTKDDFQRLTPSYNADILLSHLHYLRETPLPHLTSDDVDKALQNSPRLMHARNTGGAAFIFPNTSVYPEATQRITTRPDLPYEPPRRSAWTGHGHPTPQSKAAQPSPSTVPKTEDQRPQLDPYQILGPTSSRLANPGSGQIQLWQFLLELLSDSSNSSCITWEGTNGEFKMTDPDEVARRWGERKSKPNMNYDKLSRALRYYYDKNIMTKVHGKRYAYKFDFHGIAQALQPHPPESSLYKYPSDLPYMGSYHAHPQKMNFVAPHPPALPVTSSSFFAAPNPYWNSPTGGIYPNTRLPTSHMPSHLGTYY
Procedure, shortened: as §1

[16] = molecular target: T9, FEV (Homo sapiens, UniProt Q99581 1-238)
T9 sequence: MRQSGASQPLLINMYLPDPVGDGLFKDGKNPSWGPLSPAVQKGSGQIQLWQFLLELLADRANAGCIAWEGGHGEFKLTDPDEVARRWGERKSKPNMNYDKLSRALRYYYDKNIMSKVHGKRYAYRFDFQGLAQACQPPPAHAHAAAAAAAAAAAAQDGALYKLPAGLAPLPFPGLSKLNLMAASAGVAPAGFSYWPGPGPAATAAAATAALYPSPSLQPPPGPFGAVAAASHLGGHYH
Procedure, shortened: as §1

Sequence of ETV1 (P50549 whole entry): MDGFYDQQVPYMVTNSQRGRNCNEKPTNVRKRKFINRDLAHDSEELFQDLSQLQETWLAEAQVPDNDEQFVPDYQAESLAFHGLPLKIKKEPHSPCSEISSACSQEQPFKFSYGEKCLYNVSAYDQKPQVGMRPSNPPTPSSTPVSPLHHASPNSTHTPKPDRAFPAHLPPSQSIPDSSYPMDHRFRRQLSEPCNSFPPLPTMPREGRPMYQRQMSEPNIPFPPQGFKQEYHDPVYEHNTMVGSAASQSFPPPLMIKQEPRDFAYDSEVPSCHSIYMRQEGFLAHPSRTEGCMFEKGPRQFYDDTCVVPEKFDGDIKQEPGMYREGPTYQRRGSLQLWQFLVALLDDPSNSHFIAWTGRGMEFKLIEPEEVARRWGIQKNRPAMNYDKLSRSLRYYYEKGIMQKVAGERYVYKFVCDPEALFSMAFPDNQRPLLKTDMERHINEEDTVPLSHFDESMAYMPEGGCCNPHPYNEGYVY
Sequence of ELF4 (Q99607 whole entry): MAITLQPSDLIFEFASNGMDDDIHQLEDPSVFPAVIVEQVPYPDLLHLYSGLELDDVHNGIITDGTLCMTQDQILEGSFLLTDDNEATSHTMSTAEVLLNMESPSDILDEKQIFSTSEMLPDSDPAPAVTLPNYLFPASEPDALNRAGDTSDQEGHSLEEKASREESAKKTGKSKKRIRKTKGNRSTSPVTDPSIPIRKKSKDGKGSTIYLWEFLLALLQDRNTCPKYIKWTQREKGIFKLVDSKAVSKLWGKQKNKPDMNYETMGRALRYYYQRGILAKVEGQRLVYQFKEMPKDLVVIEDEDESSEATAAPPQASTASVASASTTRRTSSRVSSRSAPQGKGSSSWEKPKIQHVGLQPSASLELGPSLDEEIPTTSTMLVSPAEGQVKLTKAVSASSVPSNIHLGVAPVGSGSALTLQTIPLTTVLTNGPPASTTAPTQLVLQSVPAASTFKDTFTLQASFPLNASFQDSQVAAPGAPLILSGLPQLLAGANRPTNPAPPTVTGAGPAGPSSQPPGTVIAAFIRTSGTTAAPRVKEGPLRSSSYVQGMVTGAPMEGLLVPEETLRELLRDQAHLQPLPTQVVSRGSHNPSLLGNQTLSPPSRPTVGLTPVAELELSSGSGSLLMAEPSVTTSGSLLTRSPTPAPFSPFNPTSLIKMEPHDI
Sequence of SPIB (Q01892 whole entry): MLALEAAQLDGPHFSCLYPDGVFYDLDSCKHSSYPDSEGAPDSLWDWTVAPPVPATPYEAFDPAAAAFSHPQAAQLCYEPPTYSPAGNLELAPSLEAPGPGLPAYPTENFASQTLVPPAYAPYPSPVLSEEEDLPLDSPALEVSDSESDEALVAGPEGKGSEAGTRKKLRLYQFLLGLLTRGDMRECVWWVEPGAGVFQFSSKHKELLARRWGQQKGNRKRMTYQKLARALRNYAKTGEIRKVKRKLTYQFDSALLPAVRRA
Sequence of ETV5 (P41161 whole entry): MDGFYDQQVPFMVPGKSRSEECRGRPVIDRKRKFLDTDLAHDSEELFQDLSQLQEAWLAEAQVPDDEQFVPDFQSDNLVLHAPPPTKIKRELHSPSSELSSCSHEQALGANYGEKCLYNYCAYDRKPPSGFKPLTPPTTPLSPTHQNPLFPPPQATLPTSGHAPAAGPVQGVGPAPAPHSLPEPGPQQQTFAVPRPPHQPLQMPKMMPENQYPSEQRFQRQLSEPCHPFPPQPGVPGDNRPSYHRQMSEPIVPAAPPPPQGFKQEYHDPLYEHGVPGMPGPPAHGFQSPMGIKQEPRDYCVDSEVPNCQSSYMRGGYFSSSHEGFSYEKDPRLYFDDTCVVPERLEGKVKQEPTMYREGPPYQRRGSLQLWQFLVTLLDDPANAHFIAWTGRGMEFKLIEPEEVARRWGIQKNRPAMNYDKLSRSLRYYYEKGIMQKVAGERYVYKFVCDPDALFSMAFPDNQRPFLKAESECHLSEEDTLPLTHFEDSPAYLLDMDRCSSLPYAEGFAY
Sequence of ELF1 (P32519 whole entry): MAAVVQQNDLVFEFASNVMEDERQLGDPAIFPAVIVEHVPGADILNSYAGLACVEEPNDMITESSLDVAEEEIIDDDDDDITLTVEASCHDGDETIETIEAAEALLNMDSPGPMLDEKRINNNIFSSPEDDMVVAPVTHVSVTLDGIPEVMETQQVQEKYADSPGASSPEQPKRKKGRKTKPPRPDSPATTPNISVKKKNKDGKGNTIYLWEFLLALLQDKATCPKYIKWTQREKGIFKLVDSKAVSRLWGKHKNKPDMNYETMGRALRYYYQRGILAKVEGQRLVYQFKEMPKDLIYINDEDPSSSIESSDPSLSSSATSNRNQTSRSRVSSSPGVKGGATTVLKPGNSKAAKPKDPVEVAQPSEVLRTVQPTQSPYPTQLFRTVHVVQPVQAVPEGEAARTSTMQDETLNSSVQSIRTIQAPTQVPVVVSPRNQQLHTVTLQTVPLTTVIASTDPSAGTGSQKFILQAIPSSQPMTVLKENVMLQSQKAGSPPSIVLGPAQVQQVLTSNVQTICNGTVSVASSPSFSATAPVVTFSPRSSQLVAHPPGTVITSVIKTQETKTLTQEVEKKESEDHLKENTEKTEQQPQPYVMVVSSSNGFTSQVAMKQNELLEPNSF
Sequence of ETV6 (P41212 whole entry): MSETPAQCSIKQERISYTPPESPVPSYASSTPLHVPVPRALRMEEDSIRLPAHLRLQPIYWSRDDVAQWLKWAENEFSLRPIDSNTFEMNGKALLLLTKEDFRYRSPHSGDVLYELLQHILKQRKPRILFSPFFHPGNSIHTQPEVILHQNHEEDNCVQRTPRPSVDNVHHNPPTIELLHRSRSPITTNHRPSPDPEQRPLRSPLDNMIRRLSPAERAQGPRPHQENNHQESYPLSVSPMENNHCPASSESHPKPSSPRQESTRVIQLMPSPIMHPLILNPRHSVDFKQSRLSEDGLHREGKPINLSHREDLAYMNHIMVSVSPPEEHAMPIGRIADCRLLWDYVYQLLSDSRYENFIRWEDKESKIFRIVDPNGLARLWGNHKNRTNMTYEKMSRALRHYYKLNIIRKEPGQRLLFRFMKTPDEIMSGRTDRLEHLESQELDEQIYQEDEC

ACGCGG
binding signal [1]: 1.01 fold enrichment (6-mer frequency, TF over GST control)
binding signal [2]: 1.03 fold enrichment (6-mer frequency, TF over GST control)
binding signal [3]: 1.04 fold enrichment (6-mer frequency, TF over GST control)
binding signal [4]: 1.02 fold enrichment (6-mer frequency, TF over GST control)
binding signal [5]: 1.04 fold enrichment (6-mer frequency, TF over GST control)
binding signal [6]: 1.02 fold enrichment (6-mer frequency, TF over GST control)
binding signal [7]: 1 fold enrichment (6-mer frequency, TF over GST control)
binding signal [8]: 1.03 fold enrichment (6-mer frequency, TF over GST control)
binding signal [9]: 1.07 fold enrichment (6-mer frequency, TF over GST control)
binding signal [10]: 1.02 fold enrichment (6-mer frequency, TF over GST control)
binding signal [11]: 1.08 fold enrichment (6-mer frequency, TF over GST control)
binding signal [12]: 1.02 fold enrichment (6-mer frequency, TF over GST control)
binding signal [13]: 1.07 fold enrichment (6-mer frequency, TF over GST control)

GGTCAC
binding signal [14]: 1.02 fold enrichment (6-mer frequency, TF over GST control)
binding signal [1]: 1.06 fold enrichment (6-mer frequency, TF over GST control)
binding signal [15]: 1.01 fold enrichment (6-mer frequency, TF over GST control)
binding signal [3]: 1.04 fold enrichment (6-mer frequency, TF over GST control)
binding signal [5]: 1.02 fold enrichment (6-mer frequency, TF over GST control)
binding signal [16]: 1.04 fold enrichment (6-mer frequency, TF over GST control)
binding signal [6]: 1 fold enrichment (6-mer frequency, TF over GST control)
binding signal [7]: 1.03 fold enrichment (6-mer frequency, TF over GST control)
binding signal [9]: 1.05 fold enrichment (6-mer frequency, TF over GST control)
binding signal [10]: 1.02 fold enrichment (6-mer frequency, TF over GST control)
binding signal [11]: 1.05 fold enrichment (6-mer frequency, TF over GST control)
